Measurements from PubChem BioAssay (EPA / NIEHS).
Records with an inconclusive call do not appear. A structure can be active in one record and inactive in another. Activity calls are given as the source filed them. How the source made its calls, unless noted: active means hit-call score of the fitted dose curve at least 0.9, where 1 is the maximum; inactive means score below 0.9.

What was measured:
[1] = ATG_PBREM_CIS: Attagene CIS-FACTORIAL HepG2 Assay for human Phenobarbital-responsive Enhancer Module (PBREM) (AID 2282955); conditions: HepG2 PBREM cis-reporter, Attagene multiplexed transcription; actives raise or lower the signal
Summary of the method: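 Multiplexed cis-reporter readout in human hepatoma HepG2 cells; PBREM-regulated transcript quantified after 24 h exposure by fluorescent RT-PCR fragment analysis. Signal changes up or down fitted relative to DMSO.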

[2] = molecular target: Paired box protein Pax-6 (Homo sapiens) (UniProt P26367); test: ATG_Pax6_CIS: Attagene CIS-FACTORIAL HepG2 Assay for human Paired Box 6 (PAX6) (AID 2282956); conditions: HepG2 CIS-FACTORIAL PAX6 reporter transcription, RNA readout; actives raise or lower the signal
Summary of the method: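 Fluorescent RT-PCR products separated by capillary electrophoresis report PAX6-linked promoter mRNA in HepG2 cells 24 h post-dose. Curves fitted bidirectionally, DMSO as negative control.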

[3] = ATG_PXRE_CIS: Attagene CIS-FACTORIAL HepG2 Assay for human Pregnane X Receptor Element (PXRE) (AID 2282957); conditions: HepG2 Attagene CIS-FACTORIAL PXRE reporter, mRNA; actives raise or lower the signal
Summary of the method: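 Using HepG2 transfected with multiple reporter transcription units, endogenous factor-driven transcription was scored as reporter mRNA after 24 h exposure.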

[4] = ATG_PPRE_CIS: Attagene CIS-FACTORIAL HepG2 Assay for human Peroxisome Proliferator-activated Response Element (PPRE) (AID 2282958); conditions: HepG2 PPRE cis-element reporter, Attagene transcription factor profiling; actives raise or lower the signal
Summary of the method: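 DMSO served as negative control and baseline for bidirectional curve fitting. Signal came from PPRE-regulated reporter mRNA in HepG2 cells, measured 24 h post-dosing by RT-PCR, 6-FAM primer extension and capillary electrophoresis.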

[5] = ATG_RORE_CIS: Attagene CIS-FACTORIAL HepG2 Assay for human RAR-related Orphan Receptor Element (RORE) (AID 2282959); conditions: HepG2 Attagene cis-factorial RORE reporter, mRNA; actives raise or lower the signal
Summary of the method: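 Transfect HepG2 with MRTUs; treat 24 h; extract RNA; RT with oligo(dT); PCR with reporter-specific primers; 6-FAM primer extension; HpaI digest 2 h at 37 C; capillary electrophoresis. Fit vs DMSO, bidirectional.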

[6] = ATG_Sox_CIS: Attagene CIS-FACTORIAL HepG2 Assay for human SRY-box transcription factor (SOX) (AID 2282960); conditions: HepG2 Attagene cis-factorial SOX reporter, mRNA; actives raise or lower the signal
Summary of the method: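 Fluorescence-labelled cDNA fragments from reporter transcripts, sized by CE, give the signal. Cells: HepG2, transiently transfected with cis-regulated reporter units. Exposure 24 h; DMSO negative control; bidirectional curve fitting.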

[7] = molecular target: Transcription factor Sp1 (Homo sapiens) (UniProt P08047); test: ATG_Sp1_CIS: Attagene CIS-FACTORIAL HepG2 Assay for human Specificity Protein 1 (Sp1) (AID 2282961); conditions: HepG2 Sp1 cis-reporter transcription, actives raise or lower the signal
Summary of the method: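 Chemicals are dosed onto HepG2 cells transfected with multiple cis-promoter reporter constructs, and after 24 h reporter RNA is reverse-transcribed, PCR-amplified and resolved by capillary electrophoresis for fluorescence quantitation; activity is scored up or down against DMSO.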

[8] = ATG_SREBP_CIS: Attagene CIS-FACTORIAL HepG2 Assay for human Sterol Regulatory Element Binding (SREBP) (AID 2282962); conditions: HepG2 Attagene cis-factorial SREBP reporter, mRNA; actives raise or lower the signal
Summary of the method: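 Endogenous factor activity is measured in HepG2 through multiplexed reporter units under cis-element control. Following a 24 h incubation, reporter transcripts are reverse-transcribed, PCR-amplified and sized by capillary electrophoresis; activity is fitted in both directions relative to DMSO.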

[9] = molecular target: Signal transducer and activator of transcription 3 (Homo sapiens) (UniProt P40763); test: ATG_STAT3_CIS: Attagene CIS-FACTORIAL HepG2 Assay for human Signal Transducer and Activator of Transcription 3 (STAT3) (AID 2282963); conditions: HepG2, Attagene cis-factorial STAT3 reporter transcription; actives raise or lower the signal
Summary of the method: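 HepG2, MRTU-transfected, 24 h dosing. RNA → RT → PCR → FAM label → HpaI → CE. Bidirectional fit vs DMSO.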

[10] = ATG_TA_CIS: Attagene CIS-FACTORIAL HepG2 Assay for human TA Basal Promoter (AID 2282964); conditions: HepG2 Attagene CIS-factorial TA basal promoter reporter; actives raise or lower the signal
Summary of the method: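 Cis-factorial format in HepG2: reporters report endogenous factors, not chimeric Gal4 fusions. After 24 h treatment, reporter transcripts were measured by RT-PCR-capillary electrophoresis fluorescence, analysed bidirectionally versus DMSO.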

[11] = ATG_TCF_b_cat_CIS: Attagene CIS-FACTORIAL HepG2 Assay for human T-Cell-Factor with beta-catenin (TCF/b-cat) (AID 2282965); conditions: HepG2 TCF/beta-catenin cis-reporter transcription, actives raise or lower the signal
Summary of the method: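 Using capillary electrophoresis as the read-out, labelled reporter cDNA fragments from transiently transfected HepG2 were sized and quantified. Exposure lasted 24 hours; activity in either direction was referenced to DMSO.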

[12] = ATG_TAL_CIS: Attagene CIS-FACTORIAL HepG2 Assay for human TAL Basal Promoter (AID 2282966); conditions: HepG2 Attagene cis-factorial TAL promoter reporter; actives raise or lower the signal;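 further: background control endpoint measuring basal TAL promoter reporter mRNA not a specific factor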
Summary of the method: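 After 24 hours of chemical exposure, transfected HepG2 cells yielded RNA that was converted to 6-FAM-labelled, HpaI-digested reporter fragments for capillary electrophoresis. Values derive from bidirectional fitting against DMSO controls.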

[13] = ATG_TGFb_CIS: Attagene CIS-FACTORIAL HepG2 Assay for human Transforming Growth Factor (TGF) (AID 2282967); conditions: HepG2 Attagene CIS TGFb reporter, mRNA transcription; actives raise or lower the signal
Summary of the method: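 Multiplexed cis-reporter HepG2 system, 24 h treatment; mRNA induction read by fluorescence after RT-PCR and CE; DMSO negative control, bidirectional curve fitting.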

[14] = ATG_VDRE_CIS: Attagene CIS-FACTORIAL HepG2 Assay for human Vitamin D Receptor Element (VDRE) (AID 2282968); conditions: HepG2 VDRE cis-reporter transcription, actives raise or lower the signal
Summary of the method: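 Steps: transfect HepG2 with multiple reporter transcription units; dose chemicals 24 h; isolate RNA; RT-PCR; label with 6-FAM primer extension; HpaI digest; capillary electrophoresis. Curves fitted both directions against DMSO.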

[15] = molecular target: Nuclear receptor subfamily 1 group I member 3 (Homo sapiens) (UniProt Q14994); test: ATG_CAR_TRANS: Attagene TRANS-FACTORIAL HepG2 Assay for human Constitutive Androstane Receptor (CAR) (AID 2282969; active means hit-call score of the fitted dose curve at least 0.9, where 1 is the maximum;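 further: activators raise reporter mRNA above DMSO so AC50 marks induction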); conditions: HepG2 Attagene TRANS-FACTORIAL CAR reporter
Summary of the method: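 Steps: transient transfection of HepG2 with multiple GAL4-UAS reporter units; 24 h compound incubation; RNA isolation, RT-PCR, 6-FAM primer extension, HpaI digest; capillary electrophoresis. Gain-of-signal relative to DMSO negative control.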

[16] = molecular target: Estrogen receptor (Homo sapiens) (UniProt P03372); test: ATG_ERa_TRANS: Attagene TRANS-FACTORIAL HepG2 Assay for human Estrogen Receptor alpha (ERa) (AID 2282970; active means hit-call score of the fitted dose curve at least 0.9, where 1 is the maximum); conditions: HepG2 Attagene TRANS ERa GAL4 reporter, mRNA
Summary of the method: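 Liver-derived HepG2 cells expressing chimeric nuclear receptor-Gal4 proteins from transient transfection were exposed for 24 hours. Gain of reporter mRNA signal versus DMSO, read by capillary electrophoresis of FAM-labelled PCR products, was recorded.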

[17] = molecular target: Steroid hormone receptor ERR1 (Homo sapiens) (UniProt P11474); test: ATG_ERRa_TRANS: Attagene TRANS-FACTORIAL HepG2 Assay for human Estrogen-Related Receptor alpha (ERRa) (AID 2282971; active means hit-call score of the fitted dose curve at least 0.9, where 1 is the maximum); conditions: HepG2 Attagene TRANS reporter, ERRa transactivation
Summary of the method: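 Reporter transcript induction was quantified by RT-PCR and capillary electrophoresis of FAM-labelled, HpaI-cut products after 24 h treatment of HepG2 cells carrying transiently transfected GAL4-UAS reporter units and an exogenous ERRa-Gal4 fusion; activity scored as increase over DMSO.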

[18] = molecular target: X-box-binding protein 1 (Homo sapiens) (UniProt P17861); test: ATG_Xbp1_CIS: Attagene CIS-FACTORIAL HepG2 Assay for human X-box Binding Protein 1 (XBP1) (AID 2282972); conditions: HepG2 XBP1 cis-element reporter, Attagene multiplex; actives raise or lower the signal
Summary of the method: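 Multiplexed cis-reporter readout in transfected HepG2 liver cells. Exposure lasted 24 hours. Activity in either direction was fitted against DMSO as negative control and baseline.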

[19] = ATG_M_19_TRANS: Attagene TRANS-FACTORIAL HepG2 Assay for M19 Transcription Factor (Internal Marker) (AID 2282974; active means hit-call score of the fitted dose curve at least 0.9, where 1 is the maximum); conditions: HepG2 Attagene TRANS-FACTORIAL M19 internal marker reporter
Summary of the method: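 Multiplexed TRANS format: HepG2 liver cells bearing transient GAL4-UAS reporter units, chemical treatment 24 h, reporter transcripts quantified by RT-PCR plus capillary electrophoresis. DMSO defines baseline.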

[20] = ATG_GAL4_TRANS: Attagene TRANS-FACTORIAL HepG2 Assay for GAL4 (Internal Marker) (AID 2282976; active means hit-call score of the fitted dose curve at least 0.9, where 1 is the maximum); conditions: HepG2 Attagene TRANS GAL4 internal marker reporter
Summary of the method: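 First, HepG2 cells were transfected with reporter units under GAL4-UAS control. Next, they were treated with chemical for 24 h. Finally, RNA was reverse-transcribed, PCR-amplified, FAM-labelled and resolved by capillary electrophoresis, with induction scored against DMSO.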

Measured: AC50

Transcription factor Sp1 (Homo sapiens), sequence (P08047 whole entry, looked up): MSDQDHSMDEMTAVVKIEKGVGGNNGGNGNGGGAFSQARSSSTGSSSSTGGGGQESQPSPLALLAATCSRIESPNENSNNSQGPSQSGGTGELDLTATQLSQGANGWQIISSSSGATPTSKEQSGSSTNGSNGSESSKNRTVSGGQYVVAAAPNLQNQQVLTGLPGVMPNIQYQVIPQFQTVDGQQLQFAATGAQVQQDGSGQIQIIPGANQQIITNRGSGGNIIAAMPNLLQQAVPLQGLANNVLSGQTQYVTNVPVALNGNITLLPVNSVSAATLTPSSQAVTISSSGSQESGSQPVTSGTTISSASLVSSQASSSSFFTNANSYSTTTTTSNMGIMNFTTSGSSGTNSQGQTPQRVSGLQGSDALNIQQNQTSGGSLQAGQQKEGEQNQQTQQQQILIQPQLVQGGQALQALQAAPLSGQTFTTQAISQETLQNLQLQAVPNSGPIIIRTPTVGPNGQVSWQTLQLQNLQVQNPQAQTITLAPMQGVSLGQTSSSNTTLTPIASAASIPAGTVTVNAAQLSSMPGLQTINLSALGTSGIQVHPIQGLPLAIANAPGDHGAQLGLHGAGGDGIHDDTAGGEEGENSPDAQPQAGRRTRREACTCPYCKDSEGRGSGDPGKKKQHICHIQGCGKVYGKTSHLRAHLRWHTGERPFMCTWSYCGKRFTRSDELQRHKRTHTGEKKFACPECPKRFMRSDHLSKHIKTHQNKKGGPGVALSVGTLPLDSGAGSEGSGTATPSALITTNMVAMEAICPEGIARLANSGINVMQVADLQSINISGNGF
Signal transducer and activator of transcription 3 (Homo sapiens), sequence (P40763 whole entry, looked up): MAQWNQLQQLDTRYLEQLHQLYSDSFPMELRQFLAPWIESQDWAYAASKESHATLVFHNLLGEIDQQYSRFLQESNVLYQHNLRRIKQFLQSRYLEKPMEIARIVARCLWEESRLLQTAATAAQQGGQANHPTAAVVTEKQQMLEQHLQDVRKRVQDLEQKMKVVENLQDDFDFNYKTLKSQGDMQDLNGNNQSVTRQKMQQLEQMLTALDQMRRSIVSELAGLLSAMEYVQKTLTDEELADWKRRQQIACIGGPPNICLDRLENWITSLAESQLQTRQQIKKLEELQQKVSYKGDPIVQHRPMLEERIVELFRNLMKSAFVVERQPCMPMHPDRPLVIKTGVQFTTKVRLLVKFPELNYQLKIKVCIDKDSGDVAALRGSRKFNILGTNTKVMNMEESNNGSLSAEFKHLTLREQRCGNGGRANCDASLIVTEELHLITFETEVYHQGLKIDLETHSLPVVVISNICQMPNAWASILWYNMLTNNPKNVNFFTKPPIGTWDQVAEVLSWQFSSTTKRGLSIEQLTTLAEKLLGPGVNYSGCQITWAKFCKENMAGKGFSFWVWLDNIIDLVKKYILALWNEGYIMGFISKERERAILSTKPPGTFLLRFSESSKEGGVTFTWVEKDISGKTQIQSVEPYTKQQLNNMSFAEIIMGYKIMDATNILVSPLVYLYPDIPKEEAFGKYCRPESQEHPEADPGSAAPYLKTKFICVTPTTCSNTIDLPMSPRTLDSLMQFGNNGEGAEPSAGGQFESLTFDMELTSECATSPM
X-box-binding protein 1 (Homo sapiens), sequence (P17861 whole entry, looked up): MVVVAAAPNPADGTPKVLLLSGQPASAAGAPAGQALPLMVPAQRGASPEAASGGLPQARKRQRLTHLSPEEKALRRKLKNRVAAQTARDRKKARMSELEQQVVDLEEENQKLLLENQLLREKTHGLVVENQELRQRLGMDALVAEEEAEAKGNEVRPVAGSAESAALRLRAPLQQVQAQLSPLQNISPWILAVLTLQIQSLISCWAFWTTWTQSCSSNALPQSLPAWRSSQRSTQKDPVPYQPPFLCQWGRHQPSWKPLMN
Nuclear receptor subfamily 1 group I member 3 (Homo sapiens), sequence (Q14994 whole entry, looked up, the tested form may be a part): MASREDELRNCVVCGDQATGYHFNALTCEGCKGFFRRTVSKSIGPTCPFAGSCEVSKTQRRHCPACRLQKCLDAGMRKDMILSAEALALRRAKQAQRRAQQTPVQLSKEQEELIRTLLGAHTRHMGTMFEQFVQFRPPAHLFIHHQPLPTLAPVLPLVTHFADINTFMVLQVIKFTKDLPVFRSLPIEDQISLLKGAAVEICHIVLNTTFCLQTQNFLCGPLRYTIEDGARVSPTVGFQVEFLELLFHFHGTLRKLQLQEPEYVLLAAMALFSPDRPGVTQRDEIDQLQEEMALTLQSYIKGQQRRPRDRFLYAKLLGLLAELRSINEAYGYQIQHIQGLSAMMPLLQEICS
Estrogen receptor (Homo sapiens), sequence (P03372 whole entry, looked up, the tested form may be a part): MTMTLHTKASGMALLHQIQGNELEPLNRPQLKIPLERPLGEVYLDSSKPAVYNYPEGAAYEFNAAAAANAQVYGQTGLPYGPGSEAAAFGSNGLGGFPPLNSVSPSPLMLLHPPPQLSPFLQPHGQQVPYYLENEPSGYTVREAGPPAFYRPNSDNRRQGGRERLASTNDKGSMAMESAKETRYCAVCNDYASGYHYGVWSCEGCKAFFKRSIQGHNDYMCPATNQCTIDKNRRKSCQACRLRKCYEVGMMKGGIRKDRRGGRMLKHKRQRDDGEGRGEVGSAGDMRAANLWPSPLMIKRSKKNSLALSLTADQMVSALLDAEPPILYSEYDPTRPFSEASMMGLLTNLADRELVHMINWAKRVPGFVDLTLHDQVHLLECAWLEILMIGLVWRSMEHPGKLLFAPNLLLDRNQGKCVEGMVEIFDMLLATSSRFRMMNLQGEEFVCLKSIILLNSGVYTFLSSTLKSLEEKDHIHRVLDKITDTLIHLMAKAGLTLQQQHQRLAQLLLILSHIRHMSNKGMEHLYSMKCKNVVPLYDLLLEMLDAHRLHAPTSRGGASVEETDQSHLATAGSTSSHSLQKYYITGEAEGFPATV
Paired box protein Pax-6 (Homo sapiens), sequence (P26367 whole entry, looked up): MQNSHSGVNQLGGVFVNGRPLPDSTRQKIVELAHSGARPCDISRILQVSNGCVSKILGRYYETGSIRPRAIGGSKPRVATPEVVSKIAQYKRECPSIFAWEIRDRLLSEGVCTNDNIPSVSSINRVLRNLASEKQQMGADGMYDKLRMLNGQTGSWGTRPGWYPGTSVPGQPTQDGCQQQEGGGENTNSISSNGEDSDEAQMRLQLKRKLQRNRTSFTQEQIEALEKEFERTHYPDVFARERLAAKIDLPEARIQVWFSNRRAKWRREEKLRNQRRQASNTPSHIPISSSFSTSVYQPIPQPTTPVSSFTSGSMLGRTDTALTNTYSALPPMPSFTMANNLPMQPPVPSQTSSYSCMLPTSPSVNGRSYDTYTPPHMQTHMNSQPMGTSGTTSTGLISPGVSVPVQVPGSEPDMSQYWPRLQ
Steroid hormone receptor ERR1 (Homo sapiens), sequence (P11474 whole entry, looked up, the tested form may be a part): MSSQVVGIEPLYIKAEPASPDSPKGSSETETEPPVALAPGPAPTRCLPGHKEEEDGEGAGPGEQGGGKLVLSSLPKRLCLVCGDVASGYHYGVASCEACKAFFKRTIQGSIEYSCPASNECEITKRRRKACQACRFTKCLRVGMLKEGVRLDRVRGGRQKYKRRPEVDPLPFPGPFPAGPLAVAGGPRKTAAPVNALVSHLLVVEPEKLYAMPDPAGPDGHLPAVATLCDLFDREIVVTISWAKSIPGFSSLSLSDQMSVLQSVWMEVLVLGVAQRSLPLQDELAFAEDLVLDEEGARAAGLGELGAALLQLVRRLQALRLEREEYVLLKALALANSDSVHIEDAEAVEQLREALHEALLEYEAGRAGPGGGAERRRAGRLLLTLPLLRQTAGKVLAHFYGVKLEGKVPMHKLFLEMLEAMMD

FC(F)=C(F)C(F)(F)C(F)(F)C(F)(F)C(F)(F)C(F)(F)C(F)(F)F
active: [11] 234 µM | [16] 12.9 µM
inactive: [1] | [2] | [3] | [4] | [5] | [6] | [7] | [8] | [9] | [10] | [11] | [12] | [13] | [14] | [15] | [16] | [17] | [18] | [19] | [20]

NC(=O)N1c2ccccc2C=Cc2ccccc21
active: [3] 34.8 µM
not listed: [14] | [15] | [17] | [19]
inactive: all other assays above

NC(N)=O
not listed: [14] | [15] | [16] | [17]
inactive: all other assays above

O=C(O)c1cccc(C[C@@H]2COc3ccc(OCc4nc5cc(F)ccc5s4)cc3[C@@H]2O)c1
active: [2] 135 µM | [11] 37.8 µM | [18] 160 µM
not listed: [4] | [17] | [20]
inactive: all other assays above

OCCOCCOCCO
not listed: [4] | [17] | [20]
inactive: all other assays above

O=C(O)c1ccc2c(c1)nc(C(=O)NC1CCN(C3CC3)CC1)n2Cc1cc(-c2ccc(Cl)s2)on1
active: [4] 0.149 µM
not listed: [14] | [15] | [17] | [19]
inactive: all other assays above

O=C1CN(N=Cc2ccc([N+](=O)[O-])o2)C(=O)N1
active: [11] 21.4 µM | [16] 32.1 µM
not listed: [15] | [17] | [20]
inactive: all other assays above
